IL-1B inflam inh: inflammasome signaling inhibition, IL-1 beta readout; activity change, % at 57.5 µM; THP-1 LPS/ATP IL-1B secretion, AlphaLISA, 16 h; hits give low values; 4.7% of 360,000 active; in the data active means activity change below about -50%; inconclusive means mostly about -30% to -49%; further: on the % scale 0 is the no-effect control and ±100 the full control effect
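Secreted IL-1B measured by AlphaLISA bead assay after 16 h compound exposure of THP-1 cells; compounds (final up to 57.5 uM) added 1 h before LPS (250 ng/mL) and ATP (1.25 mM) stimulation; lower signal means less secretion.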
D3 ag: activates the human D3 dopamine receptor. AID 652048. D3R DiscoveRx beta-arrestin cells, luminescence, 90 min. max activation, %. 0.58% of 410,000 active; in the data active means max activation above about 30%; further: 0% is about no effect
Target sequence (P35462 whole entry, looked up): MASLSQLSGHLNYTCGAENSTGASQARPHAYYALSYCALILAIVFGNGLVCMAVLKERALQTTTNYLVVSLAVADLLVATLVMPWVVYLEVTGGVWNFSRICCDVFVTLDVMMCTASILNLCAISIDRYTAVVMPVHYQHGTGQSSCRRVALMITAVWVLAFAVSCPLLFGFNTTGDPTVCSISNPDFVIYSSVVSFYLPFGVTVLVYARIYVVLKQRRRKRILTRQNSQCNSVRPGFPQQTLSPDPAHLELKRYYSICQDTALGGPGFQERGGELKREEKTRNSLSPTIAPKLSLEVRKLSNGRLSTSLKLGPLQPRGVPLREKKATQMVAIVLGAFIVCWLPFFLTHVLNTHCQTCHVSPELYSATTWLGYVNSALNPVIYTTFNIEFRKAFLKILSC
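Cells at 1500/well, incubated overnight, then treated with pinned compounds (dopamine as control) for 90 min at 37 degrees C. DiscoveRx reagent added for 30 - 60 minutes at room temperature; luminescence read.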
DRD3 antagonist: D3 dopamine receptor (human) antagonism | D3R cells, DiscoveRx beta-arrestin luminescence, antagonist mode; hits give low values | max response, negative = inhibition, % | 2.5% of 360,000 active | AID 652054; in the data active means max response below about -50%; inconclusive means no clear call, values can overlap the other calls; further: on the % scale 0 is the no-effect control and ±100 the full control effect
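Cells plated overnight at 1500 cells/well, then exposed to library compounds with dopamine controls for 90 minutes at 37 degrees C. DiscoveRx reagent added for 30–60 minutes at room temperature; luminescence read, quantitative HTS format.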
DT40 TDP1 CPT: DT40-hTDP1 cell growth loss with CPT | chicken DT40 Tdp1-/-;hTDP1 cells + 20 nM CPT, ATP luminescence, 48 h | Potency, µM (titrated, usually from 46.2 µM), without a hit: top-dose activity change, negative = growth inhibition, actives largely listed as inhibitors | 12% of 420,000 active | AID 686979; further: potency means the concentration at half of the fitted maximal effect; on the % scale 0 is the no-effect control and ±100 the full control effect; nearly all actives have a fitted effect of over 55% in size
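Chicken DT40 Tdp1-/- cells complemented with human TDP1, 400 cells/well, exposed to compounds plus 20 nM camptothecin for at least 48 h at 37 C; viability read as ATP content by CellTiter-Glo luminescence.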
TDP1 cell noCPT: qHTS for Inhibitors of human tyrosyl-DNA phosphodiesterase 1 (TDP1): qHTS in cells in absence of CPT. DT40 Tdp1-/- hTDP1 cells, no CPT, ATP luminescence, 48 h. Potency, µM (doses to about 46.2 µM), for inactives: at the highest dose activity change, negative = growth inhibition, hits mostly inhibitors. 15% of 420,000 active. AID 686978, 2013; further: potency means the concentration at half of the fitted maximal effect; on the % scale 0 is the no-effect control and ±100 the full control effect; nearly all actives have a fitted effect of over 55% in size
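A cellular qHTS used chicken DT40 cells lacking endogenous Tdp1 but carrying stably transfected human TDP1. Compounds were applied without camptothecin, and cell growth kinetics were judged by ATP-dependent luminescence after ≥48 hr.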
ClpP mod: qHTS Assay for Activators of ClpP | ATP-dependent Clp protease proteolytic subunit (Bacillus subtilis (strain 168)), P80244 | purified B. subtilis ClpP, FRET peptide cleavage, 20 min | Potency, µM (highest dose often 57.5 µM), for the others: at the highest dose activity change, negative = active | 1.9% of 340,000 active | AID 651965, 2013; active means well fitted falling curve with a large enough effect; inconclusive means small, poorly fitted or top-dose-only effect; inactive means no such curve, though single readings can be large or run the other way; further: potency means the concentration at half of the fitted maximal effect; the source files actives as falling curves though it sought activators and does not explain the sign; nearly all actives have a fitted effect of over 65% in size
Target sequence (P80244 whole entry, looked up): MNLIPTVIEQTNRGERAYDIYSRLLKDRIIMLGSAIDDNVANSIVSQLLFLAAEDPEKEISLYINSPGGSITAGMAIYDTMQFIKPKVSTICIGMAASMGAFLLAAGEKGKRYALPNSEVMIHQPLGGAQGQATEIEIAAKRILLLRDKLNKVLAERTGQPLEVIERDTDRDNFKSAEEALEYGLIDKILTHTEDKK
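FRET quenching reversal measured ClpP activation: 10 microg/mL B. subtilis ClpP at pH 8 with the FRET-FV decapeptide, read at 430 nm after 320 nm excitation. The 20-min minus 0-min signal was scaled between DMSO/no-enzyme wells and ADEP (5.8 microM final).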
The depositor's hits bear a star; i = inactive; ? = inconclusive; . = no result shown; ! = not confirmed by another sample. Only some compounds are listed: those with a hit (about 21% of all), similar ones and a draw of the others. Unless noted, the call rests on the fitted dose curve; in most records, active means well fitted inhibition curve with a large enough effect; inconclusive means small, poorly fitted or top-dose-only effect; inactive means flat fitted curve, though single readings scatter.

SMILES	IL-1B inflam inh	D3 ag	DRD3 antagonist	DT40 TDP1 CPT	TDP1 cell noCPT	ClpP mod
COc1ccc(C(=O)NC(=S)NCc2cccnc2)cc1Cl	-12	2	-7	-22%	?	.
Cc1cc(NC(=O)CSc2n[nH]c(-c3ccc(Cl)cc3Cl)n2)no1	6	-3	0	-11%	?	0%
CCc1nn(C(CC)C(=O)NCc2cccc(OC)c2)c(=O)c2cc3occc3n12 (configuration not stated)	-3	0	4	?	13%	-6%
COc1ccc(-c2ccc3c(N)c(C(=O)NC(C)C)sc3n2)cc1OC	.	24	40	-25%	16µM*	.
Cc1ccc(CNC(=O)c2c3c(nc4ccccc24)C(=O)N(C2CCCCC2)C3)cc1	.	10	.	?	16µM*	-19%
CC(Nc1nc(-c2cccnc2)nc2ccccc12)c1ccccc1 (configuration not stated)	31	5	0	?	?	-6%
COC(=O)c1ccc2c(=O)n(CCCCCC(=O)N3CCN(c4ccccc4)CC3)c(=O)[nH]c2c1	-18	28	6	18µM*	10µM*	-12%
O=C(CN1CCN(c2ccccc2F)CC1)c1ccc(O)c(O)c1	80	-5	-21	23µM*	10µM*	.
C=CCN(C(=O)c1cccc(N2C(=O)C3CC=CC(C)C3C2=O)c1)c1ccccc1 (configuration not stated)	35	3	-15	?	4.6µM*	.
O=C(C1CCCN(S(=O)(=O)c2cccc3nsnc23)C1)N1CCc2ccccc2C1 (configuration not stated)	?	-3	1	?	23µM*	-1%
CCCc1nc(NC2CCCCC2)c(C#N)c2c1COC(C)(C)C2	8	1	-20	18µM*	29µM*	35µM*
Cc1ccc(NC(=O)C2(C)CCN2Cc2csc3ccccc23)cc1 (configuration not stated)	?	6	15	?	?	-4%
Cc1ccccc1N1CCN(C2CCCN(C(=O)c3cc[n+]([O-])cc3)C2)CC1 (configuration not stated)	-4	-4	18	0%	20%	1%
c1ccc(CCN=C2CCCc3c2[nH]c2ccccc32)cc1	6	-2	-10	14%	-4%	.
Cc1ccc(S(=O)(=O)N(C)c2ccc(OC(C)C(=O)N(C)c3ccccc3)cc2)cc1 (configuration not stated)	6	11	-4	15µM*	18µM*	1%
COc1cc2c(cc1OC)C1C(=O)c3ccc4c(c3OC1CO2)C=CC(C)(C)O4 (configuration not stated)	.	.	.	0.082µM*	0.065µM*	.
O=C(NCN1CCc2ccccc2C1)c1cnccn1	11	-18	?	?	23µM*	-6%
Nc1ccc(/C=C/c2ccnc3ccccc23)cc1	.	.	.	10µM*	11µM*	0%
CCc1ccccc1N1CC23C=CC(O2)C(C(=O)O)C3C1=O (configuration not stated)	-9	-4	-18	18µM*	-22%	-1%
N#CCSc1nnc(C2CCCCC2)n1Cc1ccccc1	-7	-7	-30	10µM*	-22%	1%
CC(=O)c1c(C)[nH]c(C(=O)N2CCN(S(=O)(=O)c3ccc(C)cc3C)CC2)c1C	20	1	3	?	18µM*	-2%
CC(C)COc1ccc(-c2nnc(-c3ccncc3)o2)cc1	4	9	52	?	?	32µM*
CC(Oc1ccc2c3c(c(=O)oc2c1)CCCC3)C(=O)NCCN1CCOCC1 (configuration not stated)	8	-1	8	-25%	2%	4%
Cc1c(OC(C)C(=O)NCCCN2CCOCC2)ccc2c1oc(=O)c1ccccc12 (configuration not stated)	-7	-3	13	?	-28%	4%
COc1ccccc1OCCOCCN1CCCC1	14	-6	9	8%	4%	-1%
SMILES	IL-1B inflam inh	D3 ag	DRD3 antagonist	DT40 TDP1 CPT	TDP1 cell noCPT	ClpP mod
Cc1cc2oc3cc(NCCC4CCCN4C)ccc3c(=O)c2cc1C (configuration not stated)	-85*	0	0	8.2µM*	5.8µM*	3%
COC(=O)c1c(-c2cccs2)csc1NC(=O)c1ccc(Br)cc1	.	18	.	?	?	?
CC[C@H](C)Cc1cn([C@@H](CCCN=C(NC(=O)OC(C)(C)C)NC(=O)OC(C)(C)C)C(=O)NCCCCCCCCCCC(=O)N2CCN(C(=O)OC(C)(C)C)CC2)nn1	-26	-9	26	9.2µM*	7.3µM*	0%
Cc1ccc(Cn2ncc3c(N4CCCC4)ncnc32)cc1	-20	-5	14	?	?	-1%
Fc1ccccc1N1CCN(c2ncc3c(n2)CCN(Cc2cc(Br)cs2)C3)CC1	.	-5	.	?	-25%	-3%
O=C(COC(=O)CNS(=O)(=O)c1ccc(Br)cc1Cl)NCCc1ccccc1	i	2	7	-12%	11%	1%
COc1ccccc1NC(=O)Nc1nc(CC(=O)N2CCN(c3ccccc3OC)CC2)cs1	-56*	1	0	21µM*	13µM*	-2%
CCCn1nnc(NC(=O)/C=C/c2ccc(C(C)C)cc2)n1	-4	-4	-17	-11%	-28%	0%
CN(C)CCCOc1cccc(Cl)c1	-2	-11	?	-3%	9%	-3%
COC(=O)c1ccn(-c2nc(-c3ccco3)cc(C(F)(F)F)n2)n1	1	1	9	-27%	?	?
CCCCC[C@@H](C)N1C[C@H](COCc2ccccc2)Oc2cc(N3CCC[C@@H]3CO)ccc2S1(=O)=O	-27	14	17	?	18µM*	-30%
Cc1ccccc1C(=O)N1CCN(c2ccc(NC(=O)c3ccc4c(c3)OCO4)cc2)CC1	-131*	8	5	13µM*	13µM*	.
CCOC(=O)N1C2C=C(C)[C@@H]2[C@@H]2CC(=O)N21 (some centres not stated)	3	-1	-19	-16%	-1%	2%
CCCCN(C(=O)CCOc1ccc(OCC)cc1)c1c(N)n(Cc2ccccc2)c(=O)[nH]c1=O	-16	0	-4	-11%	-30%	-4%
Cc1ccc(NC2=CC(c3ccccc3F)N(c3ccc(C)cc3)C2=O)cc1 (configuration not stated)	.	3	.	-29%	?	?
CCN(Cc1ccccc1)C(=O)c1cc(COc2c(F)cccc2F)on1	?	1	5	?	?	.
CCOc1ccc(C(C)=O)cc1COC(=O)c1ccccc1C(=O)N(C)Cc1ccccc1	?	8	3	18µM*	7.3µM*	161%
COc1ccc(NC(=O)C2CCN(c3nc(C)nc4c3CCC4)CC2)cc1	?	-11	-17	12µM*	16µM*	-3%

Screens: PubChem, National Center for Advancing Translational Sciences (NCATS)
